Measurements published in PubChem BioAssay AID1508600 (Functional Genomics Laboratory (NCATS/FGL), 2020).
Hit rate of the full screen: of about 53,000 sequences, about 3,700 (7%) were called active. This is one part of a sample in which actives are shown more often than they occur.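 The calls were made as follows: active = gene knockdowns whose robust z-score for IL-1 alpha signal is at least 2 or at most -2, so actives lie on both sides; inactive = the rest.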

Assay: Components of the Cytosolic LPS Sensing Pathway: Gene Identification via Genome-wide siRNA Screen;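 also: robust z of the log signal after scaling to non-targeting control siRNA wells of the plate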
Settings: RAW264.7 macrophages, IL-1a HTRF, actives lie on both sides, screened at 100 nM (by protocol), cells primed 5 h with Pam3CSK4 first
Outline: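 Three distinct siRNAs per gene were tested singly at 100 nM in RAW264.7 macrophages. Following Pam3CSK4 priming and 24 hour LipidA transfection, IL-1a secretion was read by HTRF.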

z-score, inactive:
GCCCUUAAAACAUAACCACTT against Fgf9 0.615
GGAAAUUGGAGAUUUUUCCTT against Ccdc54 -1.02
UCCGUUGGAGUAUCGAUGUTT against Trp53rka -1.25
GGUUGUGAGUCAGUCUAGUTT against Tia1 -1.55
GGGCAAAUUAUGCUGUCAUTT against Tomm20 -1.7
GGAAGUCAAGAUCUCACCUTT against Lrrc25 -0.864
GGUAAAGUGAACUGUACCUTT against Vstm5 0.843
GCAAUUCCUCUUUUAGUCCTT against Spag6l -1.38
GCCUGUUCGGUGUUCAACUTT against Etv3 0.808
GGCUUUAGCAGAUGAGCGATT against Sptbn4 -0.0568
CGGGAAGAAGUUCAUAAAUTT against Topbp1 0.36
GGCUUCAAAGCAUGACCAGTT against Ccr1 -0.528
GGCAAUUCAUUGCAUGUUATT against Cdc42ep3 -0.177
GGUGUUUGAUAAUGAAGAGTT against Dnah1 -0.214
GGAGUCUUGGCCCUUUAAUTT against Zcchc12 -1.09
GCUCCUAAUGGAAAGAACGTT against Pla2g4d 0.0914
GGGUAUCAGUGCCUUCCUGTT against Acads -1.05
GGUUCAUAAUGCCUUCAAGTT against Olfr1449 0.719
GCCAUCCUUGUGCUAAGAGTT against Ifna4 -0.604
GCACUCUGCCUGAAAUACCTT against Nlrp1a -0.376
GCGAUGAGACAGAUGUCGATT against Tcof1 -0.0757
GGAUGUCUCGGCAUAGUUCTT against Lpar1 -0.64
GCCCGGUCCUUUACUACAUTT against Sdk1 0.595
GGGCUAUGUUGUCUCAAAATT against Gsdma2 0.861
GGUGUAUUUUUUCACUGUUTT against Olfr339 -1.52
GCCUCCAACUGAACAAAUUTT against Tnfrsf14 0.0618
GGUUGAUGAUAGCUCUGAATT against Opn1mw -0.22
GGAGAUUUUCAAGAGACUCTT against 0610010F05Rik 1.94
GGAGAAUUUGGAAAGUGAGTT against Rnf150 0.0696
GGCAGAGGAAAUCAUGAAGTT against Clpp -1.05
GGAGAACAAAGUAUUGGUGTT against Cacna1f 0.388
CCUUCCACAAAUACUCAGGTT against S100a4 0.562
GGACACCUGAUUUUCUUCUTT against Slc41a3 -0.364
GGGAGGAGAGGACAAAUUATT against Ywhae 1.66
GGGCAAUGUGUUUAUGUAUTT against Tmem30a -0.264
CCUACAGAGGUGCCAUUGUTT against Naa60 -0.244
GGCCAAGGUCAAUAACUCCTT against Rfc1 -0.755
CCCAGAAGACCCGAACUUUTT against E130006D01Rik 0.378
CCGAAUCGUCCUAAACCAATT against Cyp11a1 0.284
CGUAAACAUUUCCUUCUACTT against Dmbt1 -0.718
GGAUCUCUGGGUCUGAAAATT against Ccz1 0.606
GGACGCAUGAUGUGGGUUCTT against Tmem41a -0.626
GGUAUUUUGACAGAGUCGATT against Add1 -1.24
GGAGAAUGACUACUAUACUTT against Stt3a -0.127
GGCUAAGACCAAAACUUUATT against Cyp4f13 0.772
GCUUCCUUCUUCUUGUCCATT against Vmn1r42 -0.475
GGAUUUGAGUUGAAGCGUGTT against Zscan20 -0.129
CCUGAUUCCAAAUGUGUUUTT against Sgcb 0.158
GGACUUCCCGAACUACAUATT against Zfp52 0.0339
GGAAAACAGUGGUAGCUUATT against Cnp 0.187
GGUGAGUUUUGCUAAAAGUTT against Syp 0.783
GGUCUCGAAUGUAUGGUGCTT against Bicc1 1.14
GGCAGCAAGGAAACUAUUATT against Kpna3 1.39
GGAAUCUGAAUUUUUGUGUTT against Commd1 -0.576
GGUACGAGUGAUCGUACUUTT against 5330438I03Rik 0.54
GCAGAAAUUAACAAGUCUCTT against Kif2c 0.816
GGCGAAGUGGUUAAAAGUGTT against Ifnar1 -0.141
GGAUAUGUGAAAUGCAUUGTT against Asb9 0.219
CCCGAACCUGUUGUCUGAATT against Ttc8 -0.422
GCUGAUAAACCACUUGUGATT against Olfr1287 -0.804
GGAGCUUCCACAACUCAUATT against Esd -0.456
GGACAAAUGACUGGUACCCTT against Gorasp2 -0.314
GGUACUGUCGGUAUCCCACTT against Gcc1 -1.62
GAGACAAUGCAGCAAAAUCTT against Gm839 -1.13
GCUAAAGUGAGCAGCGGGATT against Gipc3 0.218
AGUUCCAGGCGCAGAAACCTT against D8Ertd738e 1.46
GGGAAACAAAAAGCAGAUATT against Ccdc47 0.325
GGGUCCCUAAGCAUGUUCCTT against Slfn10-ps 0.618
GCCCUGAGACCACGAUAUUTT against AF067063 1.48
GGGCAAUUAUCUUUGUUAUTT against Olfr589 -0.0712
CCUGCUAAUGUUUGUAAGUTT against Sowahc 1.37
GGACUGAAGGAUGCCUCAATT against Cngb1 0.78
CCCAUCCAAUAAGCAAUUGTT against Lpcat2 -0.696
CCAAAUCCGGGAAAAAGAGTT against Armcx5 -0.459
GGUGCCAUUCAUCUUUCAATT against Tmprss3 1.85
GGAAAGCUCUUUGUGUCGGTT against Gramd3 -0.476
GGAAGUGCUUUGAAGAAGATT against Strip2 1.21
GGAUCACUGACUUUGAAUUTT against Mob2 -0.654
CGUGAAAAAGUUAGCAAGUTT against Tars2 0.198
GGAUAGACACUAGGAUCCUTT against Pdcd1lg2 0.721
GGAUGAAAACACUGAAUACTT against Olfr644 -0.714
GGAGGAAUCAAAGGCUCCUTT against Slc39a5 -0.319
GCUUAAAAGUGAAGUCUUGTT against Tmem203 -0.615
GGUUUAGCAUCGUCCUAUATT against Crmp1 -0.495
GGUAGAAGCAGAGUUACCATT against Spata32 -1.64
GCUAAGGCUUGGAAUGACATT against Maged1 -0.105
GCUUCUGUGGGCAACAGUUTT against Cryba1 0.0577
GGACACAGACAUCCUCUUGTT against Sult5a1 1.04

z-score, active:
GCAAAUCGACCACUUUCCGTT against Cacng2 4
GGCAAGUUUGCUAUAACCUTT against Jmy -2.57
GGAAAUCCUGAAGUUUCCUTT against Grk5 4.41
CCUCUAUUCUCCGUCUAUGTT against Fars2 2.45
GCUGCCAUUUCGCCAAUCUTT against Mfap4 -2.65
GGUGAAGGUGCCUUCCAAATT against Il27ra 2.91
UCCAUUUCGACCCUUGUACTT against Romo1 -2.88
GGCGGUCAAGUGAGGUUCUTT against Hhex 3.62
GGAUCCAAGGUGAAAAUAUTT against Fam131a -2.25
GCAAAUGACUUCCAACAAUTT against Uqcrq 3.84
CGUGGUCAUCUGGUAUGAGTT against Zfp653 2.53
GCUGAAGUUCGUACCCUACTT against Osbp2 -2.42
GGAAGAAAUGAUGAAUGACTT against Chmp2a 2.36
CCGAGCAGUAUGUGAACGUTT against Cela1 3.56
GCAUUCAUCAGGGUUGAUUTT against Wdr20 -2.43
GGACUGUCAUCUUCCUCAGTT against Ston2 -2.97
CCAAACCAGUGGAGUCCAUTT against Slc7a14 -2.26
GGUGCUAGUGUAUGAAUUATT against Nsun5 2.39
GCAUGAGUUAGACCAUAAUTT against Phf12 -2.59
